Measurements: PubChem BioAssay
For some of these results: Results with a measured potency or affinity are listed apart. Active and inactive are the calls of the source. Unless noted, the rule behind the calls is not given here.

Assays:
[1] = antimalarial activity against Dd2 strain (AID 2302;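 active = growth inhibition above 50% at the single 2 µM test dose, taken to imply half-maximal potency below 2 µM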;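 note: 0% = DMSO untreated growth and 100% = chloroquine plus artemisinin killed control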); conditions: P. falciparum Dd2 in RBCs, LDH growth readout, 72 h; at 2 µM; hits give high values
[2] = HepG2 cytotoxicity, primary screen, cytotoxicity control for P. falciparum antimalarial project, cell-based, ATP luminescence (AID 2303;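 active = inhibition above 50%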;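 note: 0% = DMSO wells and 100% = digitonin-killed cells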); conditions: HepG2 viability, 24-48 h, at 10 µM, hits give high values
[3] = biological target: L-lactate dehydrogenase (Plasmodium falciparum (isolate CDC / Honduras)) (UniProt Q27743); assay: PfLDH activity inhibition – cell lysate, 3D7 strain, counter-screen for P. falciparum growth inhibition project (AID 2304);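 note: 0% = vehicle and 100% = reference inhibitor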; conditions: P. falciparum 3D7 crude extract, LDH APAD/NBT absorbance; at 2 µM; hits give high values
Chain of L-lactate dehydrogenase (Plasmodium falciparum (isolate CDC / Honduras)) (Q27743 whole entry, looked up): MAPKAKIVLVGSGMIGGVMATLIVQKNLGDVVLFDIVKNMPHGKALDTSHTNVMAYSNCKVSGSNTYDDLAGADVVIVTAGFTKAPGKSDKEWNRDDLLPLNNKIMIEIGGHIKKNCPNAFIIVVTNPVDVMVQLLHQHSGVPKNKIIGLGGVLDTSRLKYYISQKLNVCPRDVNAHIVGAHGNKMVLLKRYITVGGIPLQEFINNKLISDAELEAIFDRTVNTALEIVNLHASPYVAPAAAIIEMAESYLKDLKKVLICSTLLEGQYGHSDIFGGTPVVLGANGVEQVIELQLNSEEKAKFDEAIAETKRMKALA

[4] = inhibition of 3D7 malaria parasite growth – strain 3D7 (AID 2306);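 note: 0% = DMSO wells and 100% = chloroquine plus artemisinin control wells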; conditions: P. falciparum 3D7 erythrocytic growth, LDH absorbance, 72 h; at 2 µM; hits give high values
[5] = biological target: Calcium-dependent protein kinase 1 (Plasmodium falciparum (isolate 3D7)) (UniProt P62344); assay: PfCDPK1 kinase inhibitors, biochemical, TCAMS library (AID 1159585; cut-off not given, nearly all actives have IC50 up to about 0.98 µM;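 note: inhibitors leave more ATP so luminescence rises with inhibition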); conditions: recombinant PfCDPK1, Kinase-Glo ATP depletion luminescence
Chain of Calcium-dependent protein kinase 1 (Plasmodium falciparum (isolate 3D7)) (P62344 whole entry, looked up): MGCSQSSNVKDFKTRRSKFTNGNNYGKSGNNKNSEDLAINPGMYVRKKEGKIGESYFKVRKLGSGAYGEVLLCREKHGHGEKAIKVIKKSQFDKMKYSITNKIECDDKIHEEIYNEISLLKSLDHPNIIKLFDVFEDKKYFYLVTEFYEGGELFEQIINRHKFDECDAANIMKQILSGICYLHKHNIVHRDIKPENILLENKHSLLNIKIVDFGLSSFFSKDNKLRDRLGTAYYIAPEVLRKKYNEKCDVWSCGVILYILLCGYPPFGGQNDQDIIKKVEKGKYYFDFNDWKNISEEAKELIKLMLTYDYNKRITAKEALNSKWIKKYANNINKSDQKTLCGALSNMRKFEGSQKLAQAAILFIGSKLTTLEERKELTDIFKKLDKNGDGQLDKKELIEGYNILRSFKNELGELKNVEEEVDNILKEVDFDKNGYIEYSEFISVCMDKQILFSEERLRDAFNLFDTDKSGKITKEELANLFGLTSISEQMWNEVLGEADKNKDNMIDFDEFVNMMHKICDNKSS

[6] = biological target: Plasmodium falciparum protein kinase 6 (PK6, PF3D7_1337100) (UniProt Q8IDW1); assay: PfPK6 kinase inhibitors, biochemical, TCAMS library (AID 1159586); conditions: recombinant PfPK6, Kinase-Glo ATP depletion luminescence
Chain of Plasmodium falciparum protein kinase 6 (PK6, PF3D7_1337100) (Q8IDW1 1-305): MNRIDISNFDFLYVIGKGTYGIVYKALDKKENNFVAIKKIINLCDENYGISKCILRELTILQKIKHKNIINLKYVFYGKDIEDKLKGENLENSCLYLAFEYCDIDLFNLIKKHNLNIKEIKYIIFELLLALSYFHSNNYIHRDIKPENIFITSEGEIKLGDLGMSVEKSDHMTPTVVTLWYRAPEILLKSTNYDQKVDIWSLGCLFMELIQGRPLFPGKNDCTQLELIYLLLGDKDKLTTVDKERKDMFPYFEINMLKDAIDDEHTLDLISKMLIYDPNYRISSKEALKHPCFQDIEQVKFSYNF

[7] = biological target: Protein kinase 7 (PK7), Plasmodium falciparum 3D7 (PF3D7_0213400) (UniProt Q7YTF7); assay: inhibition of Plasmodium PK7 catalytic activity – biochemical, TCAMS antimalarial set, Kinase-Glo luminescence (AID 1159587); conditions: recombinant PfPK7, Kinase-Glo ATP depletion luminescence
Chain of Protein kinase 7 (PK7), Plasmodium falciparum 3D7 (PF3D7_0213400) (Q7YTF7 1-343): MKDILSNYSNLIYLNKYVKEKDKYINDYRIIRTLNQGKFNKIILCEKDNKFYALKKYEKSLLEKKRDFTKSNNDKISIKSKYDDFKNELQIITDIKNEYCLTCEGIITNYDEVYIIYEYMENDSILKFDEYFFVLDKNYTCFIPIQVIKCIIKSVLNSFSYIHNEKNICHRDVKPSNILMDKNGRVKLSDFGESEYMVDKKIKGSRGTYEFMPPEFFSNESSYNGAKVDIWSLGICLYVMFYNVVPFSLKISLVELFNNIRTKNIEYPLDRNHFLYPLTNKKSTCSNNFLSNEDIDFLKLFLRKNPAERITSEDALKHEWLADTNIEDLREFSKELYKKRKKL

[8] = biological target: Calcium-dependent protein kinase 4 (Plasmodium falciparum (isolate 3D7)) (UniProt Q8IBS5); assay: PfCDPK4 kinase inhibitors, biochemical, TCAMS library (AID 1159588; cut-off not given, nearly all actives have IC50 up to about 0.91 µM); conditions: recombinant PfCDPK4, Kinase-Glo ATP depletion luminescence
Chain of Calcium-dependent protein kinase 4 (Plasmodium falciparum (isolate 3D7)) (Q8IBS5 whole entry, looked up): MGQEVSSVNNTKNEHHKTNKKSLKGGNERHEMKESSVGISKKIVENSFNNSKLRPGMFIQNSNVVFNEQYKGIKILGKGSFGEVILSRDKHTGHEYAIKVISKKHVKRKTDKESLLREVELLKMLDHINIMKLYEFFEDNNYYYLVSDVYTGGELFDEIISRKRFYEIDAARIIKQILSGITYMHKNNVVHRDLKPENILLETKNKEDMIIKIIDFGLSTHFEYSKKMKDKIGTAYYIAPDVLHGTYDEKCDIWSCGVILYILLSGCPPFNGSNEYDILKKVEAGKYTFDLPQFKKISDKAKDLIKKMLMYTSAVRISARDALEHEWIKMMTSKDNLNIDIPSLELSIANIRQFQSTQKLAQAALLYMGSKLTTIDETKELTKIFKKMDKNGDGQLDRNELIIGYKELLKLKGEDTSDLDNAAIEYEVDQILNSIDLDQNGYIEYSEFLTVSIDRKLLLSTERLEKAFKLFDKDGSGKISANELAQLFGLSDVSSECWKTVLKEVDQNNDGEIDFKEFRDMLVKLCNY

Cc1[nH]c(C)c(-c2ccc(-c3ccc(OC(F)(F)F)cc3)nc2)c(=O)c1Br
inactive: inhibition [2] 26% | inhibition [3] 3% | outcome [5] | outcome [6] | outcome [7] | outcome [8]
active: growth inhibition [1] 97% | growth inhibition [4] 97%

CCOc1ccccc1C(=O)N1CCc2cc3nccc(N4CCN5CCC[C@H]5C4)c3cc21
inactive: inhibition [2] 4% | inhibition [3] -8% | outcome [5] | outcome [6] | outcome [7] | outcome [8]
active: growth inhibition [1] 58% | growth inhibition [4] 100%

CCN(CC)CCOC(=O)c1ccc(NC(=O)c2cc(-c3ccc(C)cc3)nc3ccccc23)cc1
active: growth inhibition [4] 97%
inactive: growth inhibition [1] 12% | inhibition [2] 22% | inhibition [3] -4% | outcome [5] | outcome [6] | outcome [7] | outcome [8]

O=c1cc(NCCCNC2CCc3c(Cl)cc(Cl)cc32)[nH]c2ccccc12 (stereo not given)
inactive: growth inhibition [1] 29% | inhibition [2] 3% | inhibition [3] 0% | outcome [5] | outcome [6] | outcome [7] | outcome [8]
active: growth inhibition [4] 100%

Cc1ccc(Oc2c(-c3ccccc3CN3CCCC3CN(C)C)cnn(C)c2=O)cn1 (stereo not given)
inactive: growth inhibition [1] 9% | inhibition [2] -1% | inhibition [3] -4% | outcome [5] | outcome [6] | outcome [7] | outcome [8]
active: growth inhibition [4] 88%

COc1cccc(Nc2nc(C)cc(NC3CCN(Cc4ccccc4)CC3)n2)c1
inactive: growth inhibition [1] 46% | inhibition [2] 15% | inhibition [3] 8% | outcome [5] | outcome [6] | outcome [7] | outcome [8]
active: growth inhibition [4] 102%

CC(=O)Nc1csc(-c2cnc(/C=C(\C)C[C@@H]3OC[C@H](C[C@@H]4O[C@H]4[C@@H](C)[C@H](C)O)[C@@H](O)[C@H]3O)o2)c1
inactive: growth inhibition [1] 8% | inhibition [2] 1% | inhibition [3] 0% | outcome [5] | outcome [6] | outcome [7] | outcome [8]
active: growth inhibition [4] 94%

Cc1nn(C)c(C)c1CN(Cc1nc(-c2cccc(Oc3ccccc3)c2)oc1C)C1CC1
inactive: inhibition [2] 7% | inhibition [3] 0% | outcome [5] | outcome [6] | outcome [7] | outcome [8]
active: growth inhibition [1] 98% | growth inhibition [4] 101%

COc1cc(CN2CCC(NC(=O)[C@H](Cc3ccccc3)NC(=O)Nc3ccc(Oc4ccccc4)cc3)C2)ccc1O (stereo not given in full)
inactive: growth inhibition [1] -2% | inhibition [2] 10% | inhibition [3] 6% | outcome [5] | outcome [6] | outcome [7] | outcome [8]
active: growth inhibition [4] 92%

N#Cc1ccc(NC(=NC2CCCc3ccccc32)Nc2ccc(-c3ccccc3)cc2)c(O)c1 (stereo not given)
inactive: inhibition [2] 0% | inhibition [3] 3% | outcome [5] | outcome [6] | outcome [7] | outcome [8]
active: growth inhibition [1] 98% | growth inhibition [4] 99%

Cc1cccc2[nH]c(-c3ccc(-c4ccc(NC(=O)Nc5ccsc5)cc4)s3)nc12
inactive: inhibition [3] 2% | outcome [5] | outcome [6] | outcome [7] | outcome [8]
active: growth inhibition [1] 88% | inhibition [2] 74% | growth inhibition [4] 100%

Cc1nc2nc(N)nc(N)c2c(C)c1Cc1cccs1
active: inhibition [2] 66% | growth inhibition [4] 95%
inactive: growth inhibition [1] 2% | inhibition [3] -1% | outcome [5] | outcome [6] | outcome [7] | outcome [8]

O=C(Nc1cccc(CN2CCCN(Cc3ccccc3)CC2)c1)c1ccc(Cl)c(Cl)c1
active: growth inhibition [4] 95%
inactive: growth inhibition [1] 16% | inhibition [2] 23% | inhibition [3] -6% | outcome [5] | outcome [6] | outcome [7] | outcome [8]

O=C(NCC(NCCCNc1cc(=O)c2ccccc2[nH]1)c1cc(Br)cc(Br)c1)C1=CCCC1 (stereo not given)
inactive: growth inhibition [1] 48% | inhibition [2] -4% | inhibition [3] 7% | outcome [5] | outcome [6] | outcome [7] | outcome [8]
active: growth inhibition [4] 96%

COc1ccc2nccc([C@@H](O)CN3CCC(NC(=O)c4cc5c(F)cc(F)cc5[nH]4)CC3)c2c1
active: growth inhibition [1] 98% | growth inhibition [4] 101%
inactive: inhibition [2] 33% | inhibition [3] -1% | outcome [5] | outcome [6] | outcome [7] | outcome [8]

CCN(CC)CCN(Cc1ccc(-c2ccc(C(F)(F)F)cc2)cc1)C(=O)Cn1c(CCc2cccc(F)c2F)cc(=O)cc1-c1ccccc1
inactive: inhibition [2] 33% | inhibition [3] -2% | outcome [5] | outcome [6] | outcome [7] | outcome [8]
active: growth inhibition [1] 64% | growth inhibition [4] 94%

O=C(Cn1c(SCc2cccc(F)c2F)cc(=O)c2ccccc21)N(CCn1ccnc1)Cc1ccc(-c2ccc(C(F)(F)F)cc2)cc1
active: growth inhibition [1] 94% | growth inhibition [4] 100%
inactive: inhibition [2] 20% | inhibition [3] -2% | outcome [5] | outcome [6] | outcome [7] | outcome [8]

COc1cccc2c(Oc3ccccc3C)ccnc12
inactive: growth inhibition [1] 45% | inhibition [2] -7% | inhibition [3] 4% | outcome [5] | outcome [6] | outcome [7] | outcome [8]
active: growth inhibition [4] 85%

CC(C)(CNCc1cccc(Oc2cccc(C(F)(F)F)c2)c1)c1nc(-c2ccc(Cl)c(O)c2)c(-c2ccnc(N)n2)[nH]1
inactive: inhibition [2] 23% | inhibition [3] 2% | outcome [5] | outcome [6] | outcome [7] | outcome [8]
active: growth inhibition [1] 98% | growth inhibition [4] 99%

COc1ccc(CON2C(N)=NC(N)=NC2(C)C)cc1OC
inactive: inhibition [3] 1% | outcome [5] | outcome [6] | outcome [7] | outcome [8]
active: growth inhibition [1] 97% | inhibition [2] 68% | growth inhibition [4] 96%
